# Autophagy mod: autophagy modulation, high-content screen; calls only at 10 µM (by protocol); AID 463193; MEF GFP-LC3 puncta imaging; test concentration mostly 10 µM; actives 0.98% (n = 190,000);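 active = percentage of spot-positive cells more than 3 SD above its plate mean, without a fluorescence outlier flag or 80% toxicity; inconclusive = no clear call, values can overlap the other calls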;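 note: spot-positive cell cutoff set from DMSO-treated cells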
# bCat KO growth: beta-catenin-lacking colon tumor cell growth suppression | actives 1.5% (n = 140,000) | viability, % at 10 µM | HCT116 beta-catenin knockout viability, CellTiter-Glo, 60 h; hits give low values;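 active = viability at or under a set limit, the compound median less 4 SD, cut at about 6% in these data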;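 note: 0% = Hyamine 1622 control at 20 µM and 100% = untreated cell control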
# Lmaj promast: inhibitors of Leishmania major promastigote growth; AID 1063; Leishmania major promastigotes, resazurin fluorescence viability; actives 9% (n = 200,000); inhibition, % at 10 µM; in the data active = inhibition above about 50%;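 note: promastigotes grown with compound for 44 hours at 28 °C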
# INS promoter inh: TRM-6 insulin promoter activity inhibition; TRM-6 cells (human fetal islet line), insulin promoter-eGFP reporter, imaging; reporter expression induced with tamoxifen; AID 1273; actives 0.9% (n = 130,000); inhibition, % at 2 µM;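 active = inhibition above the mean plus 3 SD, with well images judged a real hit on visual review, cut at about 60% in these data, passing the limit was not always enough; inconclusive = inhibition over the cutoff but images rejected on review; inactive = inhibition not above the cutoff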
# PTEN del growth: PTEN-deleted cell growth suppression; HCT116 PTEN-null viability, CellTiter-Glo, 60 h; hits give low values; viability, % at 10 µM; actives 1.2% (n = 140,000);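 active = viability at or below a set limit, 4 SD under the median of all tested compounds, cut at about 3.7% in these data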;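 note: PTEN knockout HCT116 line with beta catenin targeted HCT116 as companion control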
# Insulin prom up: MIN6 insulin promoter up-regulation. MIN6 insulin promoter-GFP reporter, high-content imaging; hits give high values. z-score at 5 µM. actives 0.3% (n = 190,000);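 active = z-score above 3 at 5 µM with at least 500 cells counted in the well; inconclusive = wells under 500 cells, flagged as cytotoxic or low count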
# * marks the source's active call; other numbers are inactive results; i = inactive; ? = inconclusive; · = no result given; + = active, no number. Compounds with a hit are over-represented: about 9.6% of the library has one in this group of screens.
SMILES,Autophagy mod,bCat KO growth,Lmaj promast,INS promoter inh,PTEN del growth,Insulin prom up
CCOC(=O)c1c(NC(=O)CSc2nnc(-c3ccc(C)cc3)o2)sc(C(C)=O)c1C,i,81,-4,-1,81,·
O=C(Nc1cccc2oc(=O)ccc12)c1ccc([N+](=O)[O-])cc1[N+](=O)[O-],i,19,97*,0,31,-0.6
O=c1[nH]cc(COCc2ccccc2)c(=O)[nH]1,i,2.6*,-6,60,4,-0.68
O=C(CCS(=O)(=O)c1ccccc1)Nc1nc(-c2cccs2)cs1,i,26,50*,33,32,0.41
Oc1cccc(/C=N/Nc2ncnc3c2ncn3Cc2ccccc2)c1,i,75,66*,-17,96,-0.19
CCc1ccc(C2=NN(c3ccc(S(N)(=O)=O)cc3)C(c3ccc(F)cc3)C2)cc1 (centres undefined),i,32,78*,22,13,-1
O=C(CNC(=O)c1ccco1)NCCCc1ccccc1,i,95,-4,·,102,0.24
O=C(Nc1cccc(Cl)c1)c1cccc(Oc2ccc([N+](=O)[O-])cc2Cl)c1,i,28,98*,4,6,0.25
CCOC(=O)c1nn(-c2ccc(Cl)cc2)c2nc(CC)c(C#N)c(=O)n12,i,100,-9,17,95,·
COC(=O)c1ccccc1NC(=O)N1c2ccccc2Sc2ccccc21,i,77,90*,-38,72,-0.45
COCCn1c(SCc2cnc(-c3ccccc3)s2)nnc1-c1ccncc1,i,92,-2,·,87,0.71
Cc1ccc(OCC(=O)Nc2ccc3c(c2)nc(CCN2CCOCC2)n3C)cc1,i,67,11,·,85,-0.13
Cc1c(CN(C)C(=O)c2nn(C)cc2[N+](=O)[O-])cnn1C,i,100,-10,-6,94,0
CCN(CC)S(=O)(=O)c1ccc(N2CCOCC2)c(NC(=O)Cc2cccc3ccccc23)c1,i,88,95*,-62,90,-0.28
COc1cc(/C=N\Nc2ccc([N+](=O)[O-])cc2)ccc1OCC(=O)Nc1ccc(C)c(C)c1,+,31,-6,-14,23,·
CN(C)CCC=C1c2ccccc2CCc2ccccc21,i,72,88*,-24,63,·
CCOC(=O)/C(C#N)=C\c1ccc(N2CCN(C/C=C/c3ccccc3)CC2)cc1,i,52,21,·,51,-0.22
Cc1cc(C)n(-c2nnc(C)n2/N=C/c2ccco2)n1,i,86,-2,52,99,-0.27
Cc1cc(NC(=O)CN2C(=O)NC(C)(c3ccccc3)C2=O)no1 (centres undefined),i,93,-3,-13,99,-0.92
Cc1cc(N)n2nc(C(F)(F)F)nc2n1,i,·,-12,-7,·,0.65
COc1ccc(OCCOCCN2CCOCC2)cc1,i,95,-1,29,91,-0.13
CN1CCN(C(=S)Nc2ccc(Cl)c(Cl)c2)CC1,i,97,67*,-171,92,-0.14
Cc1ccnc(N2C(=O)OC(C)(C)C2(C)O)c1 (centres undefined),i,92,-6,·,113,1.2
CCc1cc(=O)oc2cc(OC(C)=O)cc(OC(C)=O)c12,i,110,56*,12,106,0.64
CCC(=O)NC(=S)Nc1ccc(NC(=O)COc2ccc(Cl)cc2Cl)cc1,i,52,12,-4,66,·
SMILES,Autophagy mod,bCat KO growth,Lmaj promast,INS promoter inh,PTEN del growth,Insulin prom up
O=C(Nc1ccccc1N1CCN(c2ccccc2)CC1)C12CC3CC(CC(C3)C1)C2,+,51,98*,12,59,-0.83
N=c1c2c(-c3ccccc3)c(-c3ccccc3)n(Cc3ccco3)c2ncn1CCO,i,1.4*,100*,-327,1.7*,?
CN(C)CCCN=Cc1c(O)n(Cc2ccc3c(c2)OCO3)c(=O)c2ccccc12,+,·,98*,·,·,-0.58
Cc1ccc([N+](=O)[O-])cc1NC(=O)c1ccccc1,i,·,4,·,·,-0.3
O=C(c1cc2ccccc2oc1=O)N(Cc1ccccc1)Cc1ccc2c(c1)OCO2,i,85,61*,68,88,·
NS(=O)(=O)c1ccc(CCNC(=O)CCCn2c(=O)[nH]c3ccc(Br)cc3c2=O)cc1,i,·,-3,-15,·,-0.11
CC(C)CC(=O)Nc1ccccc1N1CCOCC1,i,106,-4,23,107,-1
COc1ccc(Cl)cc1NC(=O)CCN1CCN(c2ccccc2C)CC1,i,84,2,-79,80,-2
O=c1c(Cl)c(NCCCO)cnn1-c1nc2ccccc2[nH]1,i,1.3*,5,37,2.0*,-0.5
Cc1cccc(S(=O)(=O)Nc2ccc(C)c3c2OC(C)(C)C3)c1,+,91,12,-4,92,-0.82
O=C1NC(c2ccccc2)=C(c2nc3ccccc3s2)C(c2ccc(O)cc2)N1 (centres undefined),i,49,81*,11,40,-1.4
Cc1ccc(Cl)cc1N1CCN(C(=O)c2cn(C)c(=O)c3c2c2ccccc2n3C)CC1,i,1.4*,55*,69,1.3*,-1.8
N#Cc1ccccc1Cn1cc(/C=N/Nc2ccc([N+](=O)[O-])cn2)c2ccccc21,i,·,11,-400,·,·
Cc1cc(N/N=C/c2cccc(F)c2)nc(NCc2ccccc2)n1,·,·,·,·,·,-0.83
Cc1cc2nc(C3CCN(CC4COc5ccccc5O4)CC3)[nH]c2cc1C (centres undefined),i,58,91*,-13,67,-0.47
O=C(O)c1cccc(N2CCCC2=O)c1,i,88,-1,-56,93,·
CCOC(=O)C1CCN(C(=O)COc2ccc(S(=O)(=O)N3CCCC3)cc2C)CC1,i,·,-2,-64,·,0.37
CCOc1ccc(Nc2cc(C)nc(-n3nc(C)cc3C)n2)cc1,i,21,90*,-186,15,-0.92
FC(F)(F)c1ccc(-c2noc(CN3CCCN(C4CCCCC4)CC3)n2)cc1,i,·,84*,·,·,-0.42
CSc1ccc(CN2CCC(O)CC2)cc1,i,·,81*,8,·,·
COc1ccc(CC(=O)Nc2nc(-c3ccncc3)cs2)cc1,i,·,29,-53,·,-0.18
COc1ccc(CN(C)C(c2ccccc2)c2nnnn2-c2ccccc2C)c(OC)c1C (centres undefined),i,79,12,3,66,-0.29
O=C(/C=C/c1c(Cl)cccc1Cl)Nc1ccncc1,i,42,98*,-5,54,-0.61
N#Cc1cc([N+](=O)[O-])c(-n2nnc3ccccc32)c([N+](=O)[O-])c1,i,103,-3,·,97,0.85
CN(C)CCCN(C(=O)c1ccc2c(c1)CCCC2)c1nc2ccc(F)cc2s1,i,8,74*,-23,2.7*,-0.57
Cc1c(C(=O)Oc2ccc(F)cc2)sc2ncn(Cc3cccc(F)c3)c(=O)c12,i,95,51*,8,94,0.66
CSc1cccc(NC(=S)N2CCCN(Cc3cccc(Cl)c3)C2)c1,i,·,90*,20,·,-1.9
CCOC(=O)c1c(NC(=O)/C=C/C(=O)O)sc(C)c1-c1ccc(Cl)cc1,i,·,7,·,·,-0.9
COc1cc(/C=C2\SC(=O)N(CCN)C2=O)ccc1OS(=O)(=O)c1cc(C)ccc1C,i,·,100*,·,·,-0.44
Cc1nc(SCc2ccccc2)c2ccsc2n1,i,·,0,·,·,-0.28

# Source: PubChem BioAssay
